# Measured values: PubChem BioAssay (NCI)
# The panel holds about 83,000 compounds, 20% with a hit somewhere; the sample as a whole holds those more often.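 Activity criterion: percent growth below 10, measured after cells in 96-well plates were exposed to a single compound concentration for 48 hours.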 Values without a mark were called inactive. Active and inactive are the calls of the source.
# Key:
# Assay in all cases: NCI-60 one-dose screen, 48 h (100 = growth as untreated, 0 = no growth, -100 = all killed)
# Conditions in all cases: 10 µM unless noted
# SR leukemia = test system: SR leukemia
# RPMI-8226 leukemia = test system: RPMI-8226 leukemia
# OVCAR-8 ovarian = test system: OVCAR-8 ovarian
# OVCAR-5 ovarian = test system: OVCAR-5 ovarian
# OVCAR-4 ovarian = test system: OVCAR-4 ovarian
# SK-OV-3 ovarian = test system: SK-OV-3 ovarian
# IGROV1 ovarian = test system: IGROV1 ovarian
# OVCAR-3 ovarian = test system: OVCAR-3 ovarian
# HS 578T breast = test system: HS 578T breast
# T-47D breast = test system: T-47D breast
# BT-549 breast = test system: BT-549 breast
# MDA-MB-435 melanoma = test system: MDA-MB-435 melanoma
# SW-620 colon = test system: SW-620 colon
# MCF7 breast = test system: MCF7 breast
# HCT-116 colon = test system: HCT-116 colon
# HCC-2998 colon = test system: HCC-2998 colon
# KM12 colon = test system: KM12 colon
# NCI/ADR-RES ovarian = test system: NCI/ADR-RES ovarian
Structure (SMILES),growth (SR leukemia),growth (RPMI-8226 leukemia),growth (OVCAR-8 ovarian),growth (OVCAR-5 ovarian),growth (OVCAR-4 ovarian),growth (SK-OV-3 ovarian),growth (IGROV1 ovarian),growth (OVCAR-3 ovarian),growth (HS 578T breast),growth (T-47D breast),growth (BT-549 breast),growth (MDA-MB-435 melanoma),growth (SW-620 colon),growth (MCF7 breast),growth (HCT-116 colon),growth (HCC-2998 colon),growth (KM12 colon),growth (NCI/ADR-RES ovarian) [%]
COc1cc(N=Nc2cc(Cc3ccc(N(C)C)cc3)c(N)cc2N(C)C)c2ncccc2c1,-13.5% (active),-53.4% (active),-37% (active),42.8%,-48.9% (active),-0.131% (active),7.41% (active),-28.7% (active),18.3%,-12.1% (active),29.6%,18.7%,-33.7% (active),-1.6% (active),-23.7% (active),26.1%,-11.4% (active),
Cc1cc(C)c2c(-c3nnc(N)s3)cc(=O)oc2c1,105%,72.3%,102%,103%,100%,108%,101%,105%,,99.6%,98.8%,94.3%,98.2%,92.2%,102%,108%,98.8%,102
O=C(NCCCNc1cc(-c2cn(-c3ccccc3)nc2-c2cccc(O)c2)ccn1)c1cccc(O)c1,-9.11% (active),45.2%,40.9%,107%,67.8%,69.3%,84.5%,58.3%,34.2%,8.13% (active),37.5%,32.1%,51%,47.3%,47.3%,64.8%,45.3%,
Cc1cc(NCc2cc(Nc3ccnc4cc(Cl)ccc34)ccc2F)nc(N2CCCC2)n1,-23.9% (active),-24.2% (active),2.5% (active),6.27% (active),-0.25% (active),51.1%,-2.2% (active),-73.6% (active),,-59.7% (active),58.1%,-94.7% (active),-1.87% (active),-14.1% (active),-53.5% (active),-67.9% (active),12%,12.7
CCN(CC)CCCNc1ccc(Nc2ccc(OC)cc2)cc1,52.9%,64.5%,83.1%,108%,84.6%,106%,37.6%,59.6%,,118%,59%,82.7%,49.7%,110%,82.2%,,85.3%,94.7
CCOC(=O)c1c2c(n3ccc(NC(=O)OC(C)(C)C)cc13)C(=O)c1ncccc1C2=O,7.58% (active),-6.66% (active),-11.4% (active),-5.26% (active),11.9%,-32.9% (active),-4.89% (active),-33.6% (active),-25.3% (active),5.16% (active),-36.7% (active),-62.2% (active),-74.9% (active),-72.2% (active),-65.8% (active),-59.4% (active),-46.4% (active),
COc1cccc(-c2nn(-c3ccccc3)cc2-c2ccnc(NCCNC(=O)Nc3ccccc3)c2)c1,-10.6% (active),39.5%,38%,92.4%,53.9%,58%,65.4%,55.8%,,20.3%,30.2%,42.9%,71.9%,56.6%,35.3%,39.1%,37.6%,34.8
Cc1ccc(-c2cc3c(cc2O)C2CCCCC2(N2CCOCC2)O3)cc1 (centres undefined),86%,96%,102%,110%,91%,104%,104%,110%,,85%,95.4%,98.4%,117%,88.5%,97.3%,106%,109%,99.1
CCCCCCCCCCCCCCCCCCOc1ccc(CC(=O)OCC[N+]2(C)CCCC2)cc1,101%,97.6%,99.7%,97.9%,87.3%,108%,94.1%,109%,95%,95.5%,123%,100%,95%,90.9%,92%,104%,101%,
CNS(=O)(=O)c1n[nH]nc1-c1cc(C(C)(C)C)c(O)c(C(C)(C)C)c1,98.6%,96.2%,100%,111%,100%,92.9%,103%,112%,102%,78.9%,,106%,109%,93.8%,94.6%,105%,105%,105
CN1CCN(C(=O)c2c3c(n4ccccc24)C(=O)c2ncccc2C3=O)CC1,18%,57.9%,68%,99.6%,72%,70%,60%,7.09% (active),,93.3%,57.3%,76.1%,37.6%,26.9%,44.1%,70.9%,65.4%,71.5
O=C(NCCNc1cc(-c2cn(-c3ccccc3)nc2-c2cccc(O)c2)ccn1)Nc1ccccc1,2.22% (active),60.1%,74.3%,92.4%,70.1%,65.1%,67%,82.3%,50.5%,45.9%,52.9%,93%,84.5%,78.4%,53.2%,92.5%,89.2%,
CN(C)c1ccc(-c2cc(-c3ccc(Nc4nc(Nc5ccc(Cl)cc5)nc(Nc5ccc(Cl)cc5)n4)cc3)no2)cc1,-39.3% (active),-58.6% (active),49.7%,54.6%,41.6%,80.1%,22.4%,29.8%,13.6%,-4.43% (active),58.2%,9.44% (active),53.6%,13.4%,31.3%,-5.58% (active),28.5%,
COc1cccc(-c2nn(-c3ccccc3)cc2-c2ccnc(NCCCNC(=O)c3ccccc3)c2)c1,-19.8% (active),27.9%,38%,92.7%,43.1%,41.7%,67.1%,51.2%,51.3%,4.22% (active),14%,5.43% (active),39.7%,33.4%,36%,52.3%,33.6%,
C=C1C(=O)O[C@H]2[C@H]1CC/C(COC(=O)C(=O)c1c[nH]c3ccc(OC)cc13)=C\CC[C@@]1(C)O[C@@H]21,-2.97% (active),-35.6% (active),-24.6% (active),-30.6% (active),-12% (active),15.8%,-73% (active),-74.6% (active),,-54.5% (active),-63.7% (active),-85.3% (active),-61.4% (active),-30.1% (active),-97.3% (active),-81.9% (active),-71.2% (active),
COc1cccc(Nc2nccc(Nc3ccc4[nH]ncc4c3)n2)c1,-11.5% (active),-39.6% (active),-80.5% (active),32.9%,-59.6% (active),15.3%,-24.2% (active),-61.5% (active),23.9%,-51.9% (active),-15.9% (active),-78.4% (active),-69.3% (active),-50.6% (active),-87% (active),-7.35% (active),-44.3% (active),
O=C1/C(=C/c2ccc(Br)cc2)C=C(c2ccccc2)N1CCc1ccccc1,58.6%,101%,17.7%,66%,-17.1% (active),15.4%,41.9%,42.1%,22.8%,50.5%,74.5%,63.2%,70.2%,55.2%,22.7%,70.1%,87.9%,
CCCCCCCCCCCCCCCCCCOc1ccccc1CC(=O)OCCC[N+](C)(C)C,56.6%,38.1%,43.8%,46.9%,35%,94.2%,-15.2% (active),64.3%,67.2%,72.3%,102%,58.3%,40%,46.5%,64%,37.2%,76.1%,
